Compounds without any hit were thinned out: in the full panel of roughly 83,000, 20% have a hit.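 Assay: single dose, 48 h. Readout: percent growth (0 = no net growth; negative = cell death). Active: <10.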 Unmarked numbers belong to inactive results. The source made the active and inactive calls.
How the values were obtained:
Experiment in all cases: NCI-60 one-dose screen, 48 h (100 = growth as untreated, 0 = no growth, -100 = all killed)
Settings in all cases: 10 µM unless noted
NCI-H23 lung = test system: NCI-H23 lung
NCI-H226 lung = test system: NCI-H226 lung
NCI-H322M lung = test system: NCI-H322M lung
HOP-62 NSCLC = test system: HOP-62 NSCLC
NCI-H460 lung = test system: NCI-H460 lung
NCI-H522 lung = test system: NCI-H522 lung
A549/ATCC NSCLC = test system: A549/ATCC NSCLC
786-0 renal = test system: 786-0 renal
COLO 205 colon = test system: COLO 205 colon
DU-145 prostate = test system: DU-145 prostate
K-562 leukemia = test system: K-562 leukemia
MALME-3M melanoma = test system: MALME-3M melanoma
MDA-MB-231 breast = test system: MDA-MB-231 breast
RXF 393 renal = test system: RXF 393 renal
SF-268 CNS = test system: SF-268 CNS
SF-295 CNS = test system: SF-295 CNS
SF-539 CNS = test system: SF-539 CNS
M14 melanoma = test system: M14 melanoma
UACC-257 melanoma = test system: UACC-257 melanoma
HOP-92 NSCLC = test system: HOP-92 NSCLC

| Structure (SMILES) | growth (NCI-H23 lung) | growth (NCI-H226 lung) | growth (NCI-H322M lung) [%] | growth (HOP-62 NSCLC) [%] | growth (NCI-H460 lung) | growth (NCI-H522 lung) | growth (A549/ATCC NSCLC) | growth (786-0 renal) | growth (COLO 205 colon) | growth (DU-145 prostate) | growth (K-562 leukemia) | growth (MALME-3M melanoma) | growth (MDA-MB-231 breast) | growth (RXF 393 renal) | growth (SF-268 CNS) [%] | growth (SF-295 CNS) | growth (SF-539 CNS) | growth (M14 melanoma) | growth (UACC-257 melanoma) [%] | growth (HOP-92 NSCLC) [%] |
| --- | --- | --- | --- | --- | --- | --- | --- | --- | --- | --- | --- | --- | --- | --- | --- | --- | --- | --- | --- | --- |
| COC(=O)[C@]12CC[C@@H](C)[C@H](C)[C@@H]1C1=CC[C@@H]3[C@@]4(C)C[C@@H](O)OC[C@](C)(C=O)C4C(=O)C[C@@]3(C)[C@]1(C)CC2 (stereo not given in full) | 5.09% (active) | -21.5% (active) | 27.6 | 13 | -13% (active) | -41.9% (active) | 7.39% (active) | 2.91% (active) | -94.4% (active) | 14.5% | 3.89% (active) | -8.79% (active) | -14.9% (active) | -7.01% (active) | 34.9 | 1.62% (active) | 7.45% (active) | 6.13% (active) | – | – |
| N#CCCCCCn1c2ccccc2c2c3c(c4c5ccccc5n(CCCCCC#N)c4c21)C(=O)N(O)C3=O | 72.5% | 79.1% | 81.5 | 37.1 | 87.7% | 53.7% | 94.5% | 92.1% | 84.6% | 93.6% | 79.7% | 77.1% | 32.3% | 80.8% | 70.3 | 89.2% | 71% | 85.3% | – | – |
| O=C(O)c1cccc2c1Cc1cc([N+](=O)[O-])ccc1-2 | 103% | 100% | 109 | 105 | 110% | 103% | 107% | 108% | 107% | 109% | 108% | – | 102% | 118% | 104 | 115% | 93% | 110% | 109 | – |
| COc1ccc2c(c1)c(-c1nc(-c3c[nH]c4ncccc34)cs1)cn2CCN | 68% | 70.6% | 57.7 | 58.3 | 45% | 65.6% | 48.2% | 72.1% | 32.2% | 59.7% | 41.5% | 81.6% | 53.7% | 59.9% | 80.1 | 95.3% | 68.8% | 67.5% | 98.2 | – |
| O=S(=O)(NCCNc1cc(-c2cn(-c3ccccc3)nc2-c2cccc(O)c2)ccn1)c1ccc(Br)cc1 | 39.4% | 45% | 50.8 | 40.4 | 26% | 31.9% | 27.2% | 2.12% (active) | -64% (active) | 52.2% | 3.66% (active) | 43.2% | 4.31% (active) | 40.1% | 36.1 | 7.27% (active) | 46.2% | 20.3% | – | – |
| C=C1C(=O)O[C@H]2[C@H]1CC/C(COC(=O)NCc1cc3ccccc3[nH]1)=C\CC[C@@]1(C)O[C@@H]21 | 35.8% | 64.5% | 88.3 | 58.3 | 55.3% | -84.4% (active) | – | -84.5% (active) | -52.2% (active) | 1.16% (active) | -5.26% (active) | -59.4% (active) | -42.5% (active) | -86.2% (active) | 59.3 | 90.1% | -46.2% (active) | -27.9% (active) | 46.2 | – |
| CCCNc1nc(N(C)O)nc(N(C)O)n1 | 41.3% | 62.9% | 41.5 | 16.6 | – | 37% | 41.3% | 7.79% (active) | 9.94% (active) | 24.9% | 50.7% | 83.2% | 39.5% | 39% | 35.2 | 21.5% | 27.1% | 20.7% | 56.2 | 45.2 |
| COc1cc2ncnc(Nc3ccc(OCc4cccc(F)c4)c(Cl)c3)c2cc1NC(=O)C1CCCC1 | 94.8% | 76% | 34.4 | 78.9 | – | 50% | 65.2% | 78.3% | 97.2% | 78.3% | 91.2% | 107% | 84.5% | 83% | 89.1 | 101% | 96.1% | 71.4% | – | – |
